PubChem BioAssay AID1159580 (chemical genetic matrix, 2015)
Hit rate of the full screen: of about 5,500 compounds, about 2,000 (36%) were called active. About 18% were inconclusive and are not listed. No stated cut-off is given here; in the data, active means normalized growth mostly below about 0.91 (no sharp cut-off); inconclusive means no clear call, values can overlap the other calls; inactive means mostly above about 0.92. The list shows a part of the results.

Experiment: chemical genetic growth profiling, strain panel (AID 1159580);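 further: tested at 20 µM; growth read once vehicle control cultures reached saturation at 30 °C; 1 = growth at the plate median or of vehicle wells; lower values mean less growth of the strain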
Conditions: S. cerevisiae deletion strains, growth OD

Measured: normalized growth

CC12CCC3C(CC=C4CC(O)CCC43C)C1CCC2=O (centres undefined)
active: locus YAL021C, strain ccr4, active compounds read low 0.838 | locus YAL026C, strain drs2, active compounds read low 0.582 | locus YAL030W, strain snc1, active compounds read low 0.927 | locus YBR009C, strain hhf1, active compounds read low 0.834 | locus YBR021W, strain FUR4, active compounds read low 0.752 | locus YBR279W, strain paf1, active compounds read low 0.876 | locus YCL011C, strain gbp2, active compounds read low 0.886 | locus YCL016C, strain dcc1, active compounds read low 0.9 | locus YCL029C, strain bik1, active compounds read low 0.904 | locus YDL035C, strain GPR1, active compounds read low 0.787 | locus YDL074C, strain BRE1, active compounds read low 0.778 | locus YDL134C, strain PPH21, active compounds read low 0.85 | locus YDR137W, strain rgp1, active compounds read low 0.473 | locus YDR162C, strain NBP2, active compounds read low 0.828 | locus YDR195W, strain ref2 1.54 [resistant] | locus YDR318W, strain mcm21, active compounds read low 0.886 | locus YDR392W, strain spt3, active compounds read low 0.234 | locus YDR502C, strain sam2, active compounds read low 0.879 | locus YEL003W, strain gim4, active compounds read low 0.88 | locus YER015W, strain faa2, active compounds read low 0.869 | locus YER155C, strain BEM2 (second series), active compounds read low 0.84 | locus YFR010W, strain ubp6, active compounds read low 0.891 | locus YGL086W, strain mad1, active compounds read low 0.888 | locus YGL173C, strain kem1, active compounds read low 0.879 | locus YGL248W, strain PDE1, active compounds read low 0.857 | locus YGL253W, strain hxk2, active compounds read low 0.791 | locus YGR135W, strain pre9, active compounds read low 0.871 | locus YGR252W, strain gcn5, active compounds read low 0.62 | locus YHR027C, strain rpn1, active compounds read low 0.895 | locus YHR129C, strain ARP1, active compounds read low 0.905 | locus YHR142W, strain chs7, active compounds read low 0.768 | locus YIL066C, strain RNR3, active compounds read low 0.823 | locus YJL095W, strain BCK1 (second series), active compounds read low 0.825 | locus YJL095W, strain BCK1, active compounds read low 0.655 | locus YJL129C, strain trk1, active compounds read low 0.801 | locus YJL164C, strain tpk1, active compounds read low 0.845 | locus YJL166W, strain qcr8, active compounds read low 0.813
inactive: locus YAL013W, strain DEP1, active compounds read low 0.948 | locus YBL061C, strain skt5, active compounds read low 0.936 | locus YBR023C, strain chs3, active compounds read low 0.933 | locus YBR171W, strain sec66, active compounds read low 0.978 | locus YBR229C, strain ROT2, active compounds read low 1.02 | locus YBR231C, strain swc5, active compounds read low 0.926 | locus YCL069W, strain vba3, active compounds read low 0.94 | locus YCR088W, strain abp1, active compounds read low 1.02 | locus YDL005C, strain med2, active compounds read low 0.995 | locus YDL040C, strain nat1, active compounds read low 1.02 | locus YDL101C, strain DUN1, active compounds read low 0.994 | locus YDL185W, strain tfp1, active compounds read low 1.04 | locus YDL192W, strain arf1, active compounds read low 0.934 | locus YDR001C, strain nth1, active compounds read low 1.03 | locus YDR069C, strain doa4, active compounds read low 0.945 | locus YDR101C, strain arx1, active compounds read low 0.955 | locus YDR159W, strain sac3, active compounds read low 0.916 | locus YDR297W, strain sur2, active compounds read low 0.95 | locus YDR334W, strain swr1, active compounds read low 1.04 | locus YDR335W, strain msn5, active compounds read low 0.961 | locus YDR388W, active compounds read low 1.02 | locus YEL037C, strain rad23, active compounds read low 1 | locus YEL061C, strain CIN8 (second series), active compounds read low 1.01 | locus YER016W, strain bim1, active compounds read low 1.01 | locus YER110C, active compounds read low 1.06 | locus YER111C, strain swi4, active compounds read low 1.01 | locus YER155C, strain BEM2, active compounds read low 1.02 | locus YER167W, strain BCK2, active compounds read low 0.929 | locus YGL078C, strain dbp3, active compounds read low 0.979 | locus YGL167C, strain pmr1, active compounds read low 1 | locus YGL227W, strain vid30, active compounds read low 1.01 | locus YGL240W, strain doc1, active compounds read low 0.911 | locus YGR078C, strain PAC10, active compounds read low 0.887 | locus YHR013C, strain ard1, active compounds read low 0.868 | locus YHR030C, strain SLT2, active compounds read low 1.03 | locus YHR079C, strain IRE1 (second series), active compounds read low 1.02 | locus YHR094C, strain hxt1, active compounds read low 1.05 | locus YHR200W, strain rpn10, active compounds read low 0.93 | locus YIL073C, strain SPO22, active compounds read low 0.783 | locus YIL125W, strain kgd1, active compounds read low 0.989 | locus YIR030C, strain dcg1, active compounds read low 1 | locus YJL092W, strain hpr5, active compounds read low 0.948 | locus YJL115W, strain asf1, active compounds read low 0.997 | locus YJL134W, strain LCB3, active compounds read low 1.03 | locus YJL154C, strain vps35, active compounds read low 1.02 | locus YJL168C, strain set2, active compounds read low 1.04 | locus YJL187C, strain SWE1 (second series), active compounds read low 0.879
